Records with an inconclusive call do not appear. The source made the active and inactive calls. Unless noted, calls come from the whole dose curve; as a rule, active = well fitted cell-killing curve with a large enough effect in the repeat runs (not every such curve was filed as active); inconclusive = weak or mixed curves, or effect the other way; inactive = no such curve, though single readings can be large or run the other way.
biological target: Bile acid receptor (Homo sapiens) (UniProt Q96RI1); assay: qHTS assay to identify small molecule agonists of the farnesoid-X-receptor (FXR) signaling pathway (AID 743220; active = well fitted activation curve with a large enough effect in the signal ratio in the repeat runs, not every such curve was filed as active; the % refers to the signal ratio); conditions: HEK293T FXR-UAS-bla, beta-lactamase FRET ratio, 16 h; series mostly up to 62.6 µM
Summary of the method: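 Beta-lactamase reporter under UAS control in GeneBLAzer FXR HEK 293T cells (5000/well) measured with LiveBLAzer FRET substrate after 2 h at room temperature. Compound exposure lasted 16 h at 37C.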
% is set by controls: 0 for no effect and ±100 for the full control effect.

Bile acid receptor (Homo sapiens), sequence (Q96RI1 whole entry, looked up): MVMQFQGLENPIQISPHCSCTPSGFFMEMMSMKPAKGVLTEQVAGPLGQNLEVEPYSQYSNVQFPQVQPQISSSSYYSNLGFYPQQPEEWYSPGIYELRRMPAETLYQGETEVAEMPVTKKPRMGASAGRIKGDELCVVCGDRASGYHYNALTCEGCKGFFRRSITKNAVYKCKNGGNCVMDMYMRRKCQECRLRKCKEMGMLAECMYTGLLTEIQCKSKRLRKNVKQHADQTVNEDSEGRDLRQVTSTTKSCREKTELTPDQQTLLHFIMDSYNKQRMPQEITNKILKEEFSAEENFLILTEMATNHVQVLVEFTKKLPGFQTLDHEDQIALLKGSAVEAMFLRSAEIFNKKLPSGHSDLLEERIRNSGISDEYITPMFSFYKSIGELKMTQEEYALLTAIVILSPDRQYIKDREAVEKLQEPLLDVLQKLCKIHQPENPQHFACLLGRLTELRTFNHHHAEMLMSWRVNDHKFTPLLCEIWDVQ

For `Cc1ccc(OC(=O)CC(C)C)cc1`, which outcome is on record?
The outcome was “inactive”.

For `CC[C@@]1(c2ccccc2)NC(=O)N(C)C1=O`, which outcome is on record?
Its outcome is “inactive”.

Which outcome does the source give for `O=C(O)P(=O)(O)O` here?
The outcome was “inactive”.

For `Cc1ccc2cccnc2c1`, which outcome is on record?
The outcome was “inactive”.

Which outcome does the source give for `CC1(C)C(=O)C(C)(C)C1=O` here?
The outcome was “inactive”.

Which activation does the source give for `C[C@@H]1CC[C@@]2(OC1)O[C@H]1C[C@H]3[C@@H]4CC[C@H]5C[C@@H](O)CC[C@]5(C)[C@H]4CC(=O)[C@]3(C)[C@H]1[C@@H]2C` here?
The activation was 2.31% [at 5.95 µM] (inactive).

With `CCOCCOCCOC(C)=O` as the compound, how does the outcome read?
The outcome was “inactive”.

For `CCOC(=O)CC`, which outcome is on record?
The outcome was “inactive”.

Which outcome does the source give for `c1coc(Cn2cccc2)c1` here?
The outcome was “inactive”.

For `CCCCCCCCS(=O)(=O)O`, which outcome is on record?
The outcome was “inactive”.

With `CC(=O)SCC(CC(=O)c1ccc(C)cc1)C(=O)O` (configuration not stated) as the compound, how does the outcome read?
The outcome was “inactive”.

For `O=S(=O)(O)CC(O)CCl` (configuration not stated), which outcome is on record?
Its outcome is “inactive”.

For `Cc1ccc(O)c([N+](=O)[O-])c1`, which outcome is on record?
The outcome was “inactive”.

With `OCCC(F)(F)C(F)(F)C(F)(F)C(F)(F)C(F)(F)C(F)(F)F` as the compound, how does the outcome read?
Its outcome is “inactive”.

With `CN(C)c1cc(NC(=O)CNC(C)(C)C)c(O)c2c1C[C@H]1C[C@H]3[C@H](N(C)C)C(=O)C(C(N)=O)=C(O)[C@@]3(O)C(=O)C1=C2O` as the compound, how does the outcome read?
The outcome was “inactive”.

For `Cc1ccccc1OCC(=O)O`, which outcome is on record?
Its outcome is “inactive”.

For `CC1(C)CC(N)CC(C)(C)N1`, which outcome is on record?
Its outcome is “inactive”.

system: not listed separately; assay: qHTS assay to identify small molecule antagonists of the farnesoid-X-receptor (FXR) signaling pathway - cell viability counter screen (AID 743221); conditions: FXR-bla HEK293T viability, CellTiter-Glo luminescence, 16 h; series mostly up to 62.6 µM; note: nearly all actives have a fitted effect of over 50% in size
Summary of the method: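 After a 5 h settling period, FXR-bla HEK 293T cells receive compound and chenodeoxycholic acid (50 uM final) and incubate 16 h at 37 C; CellTiter-Glo luminescence, read after 30 min at room temperature, reports cell viability.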

For `CCO/C=C1\N=C(c2ccccc2)OC1=O`, which outcome is on record?
The outcome was “inactive”.

Which outcome does the source give for `CC1(C)S[C@@H]2[C@H](NC(=O)Cc3ccccc3)C(=O)N2[C@H]1C(=O)O` (tested in a mixture with another compound) here?
Its outcome is “inactive”.

For `CC(CC(=O)Cl)CC(C)(C)C` (configuration not stated), which outcome is on record?
The outcome was “inactive”.

With `Cc1ccc2cccnc2c1` as the compound, how does the outcome read?
Its outcome is “inactive”.

Which outcome does the source give for `CCCC(=O)CC` here?
The outcome was “inactive”.

With `CN(C)CCCN(C)C` as the compound, how does the activity change, negative = cytotoxicity read?
The activity change, negative = cytotoxicity was 0.644% [at 5.95 µM] (inactive).

For `c1cc2ccc3ccc4ccc5cccc6c(c1)c2c3c4c56`, which activity change, negative = cytotoxicity is on record?
The activity change, negative = cytotoxicity was 2.77% [at 2.69 µM] (inactive).

With `CC1(C)C(=O)C(C)(C)C1=O` as the compound, how does the outcome read?
Its outcome is “inactive”.

For `C=C(C)C(=O)OCCCC`, which outcome is on record?
Its outcome is “inactive”.

Which activity change, negative = cytotoxicity does the source give for `C[C@@H]1CC[C@@]2(OC1)O[C@H]1C[C@H]3[C@@H]4CC[C@H]5C[C@@H](O)CC[C@]5(C)[C@H]4CC(=O)[C@]3(C)[C@H]1[C@@H]2C` here?
Its activity change, negative = cytotoxicity is 4.76% [at 5.95 µM] (inactive).

Which outcome does the source give for `CC(O)CCCCn1c(=O)c2c(ncn2C)n(C)c1=O` (configuration not stated) here?
Its outcome is “inactive”.

With `CCOC(=O)CC` as the compound, how does the outcome read?
The outcome was “inactive”.

With `c1coc(Cn2cccc2)c1` as the compound, how does the outcome read?
Its outcome is “inactive”.

Which outcome does the source give for `C=COCCCCO` here?
The outcome was “inactive”.

Which outcome does the source give for `CC/C=C\CCCCCCCCCCOC(C)=O` here?
Its outcome is “inactive”.

Which outcome does the source give for `CCCCCCCCS(=O)(=O)O` here?
Its outcome is “inactive”.

With `CN1C(CCl)Nc2cc(Cl)c(S(N)(=O)=O)cc2S1(=O)=O` (configuration not stated) as the compound, how does the outcome read?
Its outcome is “inactive”.

Which outcome does the source give for `CC(=O)SCC(CC(=O)c1ccc(C)cc1)C(=O)O` (configuration not stated) here?
Its outcome is “inactive”.

For `CN(C)c1ccncc1`, which outcome is on record?
Its outcome is “inactive”.

With `O=S(=O)(O)CC(O)CCl` (configuration not stated) as the compound, how does the outcome read?
Its outcome is “inactive”.

With `N[C@H]1C(O)O[C@H](CO)[C@@H](O)[C@@H]1O` (some centres not stated) as the compound, how does the outcome read?
Its outcome is “inactive”.

For `C=CCN1CCc2nc(N)sc2CC1`, which outcome is on record?
The outcome was “inactive”.

With `Cc1ccc(O)c([N+](=O)[O-])c1` as the compound, how does the outcome read?
Its outcome is “inactive”.

For `CN(C)c1cc(NC(=O)CNC(C)(C)C)c(O)c2c1C[C@H]1C[C@H]3[C@H](N(C)C)C(=O)C(C(N)=O)=C(O)[C@@]3(O)C(=O)C1=C2O`, which outcome is on record?
Its outcome is “inactive”.

Which outcome does the source give for `CCOc1ccccc1OCCN[C@H](C)Cc1ccc(OC)c(S(N)(=O)=O)c1` here?
The outcome was “inactive”.

For `CCC(C)SSC(C)CC` (configuration not stated), which outcome is on record?
Its outcome is “inactive”.

For `CC1(C)CC(N)CC(C)(C)N1`, which outcome is on record?
Its outcome is “inactive”.

biological target: Vitamin D3 receptor (Homo sapiens) (UniProt P11473); assay: qHTS assay to identify small molecule agonists of the vitamin D receptor (VDR) signaling pathway (AID 743222; calls by dose curve); conditions: HEK293T VDR-UAS-bla, beta-lactamase FRET ratio, 16 h; series mostly up to 63.5 µM
Summary of the method: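 VDR-bla cells plated 4 h at 37 C, then exposed to compounds for 16 h at 37 C. Beta-lactamase reporter activity measured by fluorescence after 2 h room-temperature loading with LiveBLAzer B/G FRET substrate.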

Vitamin D3 receptor (Homo sapiens), sequence (P11473 whole entry, looked up): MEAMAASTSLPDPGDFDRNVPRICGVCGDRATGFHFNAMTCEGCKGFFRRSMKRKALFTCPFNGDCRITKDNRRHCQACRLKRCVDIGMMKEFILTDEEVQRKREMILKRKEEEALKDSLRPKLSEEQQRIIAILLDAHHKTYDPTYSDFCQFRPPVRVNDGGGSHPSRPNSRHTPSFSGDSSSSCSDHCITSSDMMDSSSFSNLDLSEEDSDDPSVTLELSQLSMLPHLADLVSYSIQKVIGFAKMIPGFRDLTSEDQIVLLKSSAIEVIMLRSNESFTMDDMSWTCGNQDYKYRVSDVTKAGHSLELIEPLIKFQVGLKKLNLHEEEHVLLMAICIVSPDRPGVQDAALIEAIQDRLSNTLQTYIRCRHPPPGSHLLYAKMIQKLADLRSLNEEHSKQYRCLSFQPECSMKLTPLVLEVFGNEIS

With `CC[C@@]1(c2ccccc2)NC(=O)N(C)C1=O` as the compound, how does the outcome read?
The outcome was “inactive”.

Which outcome does the source give for `O=C(O)P(=O)(O)O` here?
The outcome was “inactive”.

Which outcome does the source give for `CC(CC(=O)Cl)CC(C)(C)C` (configuration not stated) here?
The outcome was “inactive”.

Which outcome does the source give for `Cc1ccc(S(=O)(=O)NC(=O)NN2CC3CCCC3C2)cc1` (configuration not stated) here?
The outcome was “inactive”.

For `Cc1ccc2cccnc2c1`, which outcome is on record?
Its outcome is “inactive”.

Which outcome does the source give for `CCCC(=O)CC` here?
Its outcome is “inactive”.

Which activation does the source give for `CN(C)CCCN(C)C` here?
Its activation is -2.68% [at 6.01 µM] (inactive).

With `CC1(C)C(=O)C(C)(C)C1=O` as the compound, how does the outcome read?
The outcome was “inactive”.

For `CCCCN1C(=O)c2ccccc2C1=O`, which outcome is on record?
The outcome was “inactive”.

Which outcome does the source give for `CCOCCOCCOC(C)=O` here?
The outcome was “inactive”.

With `CC(O)CCCCn1c(=O)c2c(ncn2C)n(C)c1=O` (configuration not stated) as the compound, how does the outcome read?
Its outcome is “inactive”.

For `CC/C=C\CCCCCCCCCCOC(C)=O`, which outcome is on record?
Its outcome is “inactive”.

Which outcome does the source give for `CN1C(CCl)Nc2cc(Cl)c(S(N)(=O)=O)cc2S1(=O)=O` (configuration not stated) here?
The outcome was “inactive”.

With `CC(=O)SCC(CC(=O)c1ccc(C)cc1)C(=O)O` (configuration not stated) as the compound, how does the outcome read?
Its outcome is “inactive”.

For `CN(C)c1ccncc1`, which outcome is on record?
Its outcome is “inactive”.

With `O=S(=O)(O)CC(O)CCl` (configuration not stated) as the compound, how does the outcome read?
Its outcome is “inactive”.

With `N[C@H]1C(O)O[C@H](CO)[C@@H](O)[C@@H]1O` (some centres not stated) as the compound, how does the outcome read?
Its outcome is “inactive”.

For `C=CCN1CCc2nc(N)sc2CC1`, which outcome is on record?
Its outcome is “inactive”.

For `Cc1ccc(O)c([N+](=O)[O-])c1`, which outcome is on record?
Its outcome is “inactive”.

With `CN(C)c1cc(NC(=O)CNC(C)(C)C)c(O)c2c1C[C@H]1C[C@H]3[C@H](N(C)C)C(=O)C(C(N)=O)=C(O)[C@@]3(O)C(=O)C1=C2O` as the compound, how does the outcome read?
Its outcome is “inactive”.

Which outcome does the source give for `Cc1ccccc1OCC(=O)O` here?
The outcome was “inactive”.

With `CCOc1ccccc1OCCN[C@H](C)Cc1ccc(OC)c(S(N)(=O)=O)c1` as the compound, how does the outcome read?
Its outcome is “inactive”.

With `CCC(C)SSC(C)CC` (configuration not stated) as the compound, how does the outcome read?
Its outcome is “inactive”.

For `CC1(C)CC(N)CC(C)(C)N1`, which outcome is on record?
Its outcome is “inactive”.

biological target: Vitamin D3 receptor (Homo sapiens) (UniProt P11473); assay: qHTS assay to identify small molecule antagonists of the vitamin D receptor (VDR) signaling pathway (AID 743223; active = well fitted inhibition curve with a large enough effect in the signal ratio in the repeat runs, not every such curve was filed as active; the % refers to the signal ratio); conditions: VDR-UAS-bla HEK293T, beta-lactamase FRET ratio, 16 h; series mostly up to 61 µM
Summary of the method: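 Reporter line VDR-bla; stimulus 1alpha,25-(OH)2 vitamin D3, 3 nM final; compound co-addition, 16 h 37C/5% CO2; LiveBLAzer B/G substrate 2 h RT; fluorescence intensity.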

Which outcome does the source give for `O=C(O)P(=O)(O)O` here?
Its outcome is “inactive”.

With `Cc1ccc(S(=O)(=O)NC(=O)NN2CC3CCCC3C2)cc1` (configuration not stated) as the compound, how does the outcome read?
Its outcome is “inactive”.

With `CCCC(=O)CC` as the compound, how does the outcome read?
Its outcome is “inactive”.

For `CN(C)CCCN(C)C`, which activity change, negative = inhibition is on record?
Its activity change, negative = inhibition is -1.32% [at 6.95 µM] (inactive).

For `c1cc2ccc3ccc4ccc5cccc6c(c1)c2c3c4c56`, which activity change, negative = inhibition is on record?
Its activity change, negative = inhibition is -9.77% [at 3.11 µM] (inactive).

Which outcome does the source give for `CC1(C)C(=O)C(C)(C)C1=O` here?
The outcome was “inactive”.

With `CC(O)CCCCn1c(=O)c2c(ncn2C)n(C)c1=O` (configuration not stated) as the compound, how does the outcome read?
Its outcome is “inactive”.

With `CC/C=C\CCCCCCCCCCOC(C)=O` as the compound, how does the outcome read?
The outcome was “inactive”.

With `CCCCCCCCS(=O)(=O)O` as the compound, how does the outcome read?
The outcome was “inactive”.

Which outcome does the source give for `CN1C(CCl)Nc2cc(Cl)c(S(N)(=O)=O)cc2S1(=O)=O` (configuration not stated) here?
The outcome was “inactive”.

For `CC(=O)SCC(CC(=O)c1ccc(C)cc1)C(=O)O` (configuration not stated), which outcome is on record?
The outcome was “inactive”.

With `CN(C)c1ccncc1` as the compound, how does the outcome read?
The outcome was “inactive”.

With `O=S(=O)(O)CC(O)CCl` (configuration not stated) as the compound, how does the outcome read?
The outcome was “inactive”.

With `N[C@H]1C(O)O[C@H](CO)[C@@H](O)[C@@H]1O` (some centres not stated) as the compound, how does the outcome read?
The outcome was “inactive”.

Which outcome does the source give for `C=CCN1CCc2nc(N)sc2CC1` here?
Its outcome is “inactive”.

For `Cc1ccc(O)c([N+](=O)[O-])c1`, which outcome is on record?
Its outcome is “inactive”.

With `CN(C)c1cc(NC(=O)CNC(C)(C)C)c(O)c2c1C[C@H]1C[C@H]3[C@H](N(C)C)C(=O)C(C(N)=O)=C(O)[C@@]3(O)C(=O)C1=C2O` as the compound, how does the outcome read?
Its outcome is “inactive”.

With `CCOc1ccccc1OCCN[C@H](C)Cc1ccc(OC)c(S(N)(=O)=O)c1` as the compound, how does the outcome read?
Its outcome is “inactive”.

For `CCC(C)SSC(C)CC` (configuration not stated), which outcome is on record?
Its outcome is “inactive”.

— PubChem BioAssay (Tox21)
